Screens as filed in PubChem BioAssay.
DT40 TDP1 CPT: DT40-hTDP1 cell growth loss with CPT. chicken DT40 Tdp1-/-;hTDP1 cells + 20 nM CPT, ATP luminescence, 48 h. Potency, µM (highest dose often 46.2 µM), for the others: at the highest dose activity change, negative = growth inhibition, hits mostly inhibitors. hit rate 12% among 420,000. AID 686979; also: potency is read from the fitted curve at half-maximal effect; nearly all actives have a fitted effect of over 55% in size
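Chicken DT40 Tdp1-/- cells complemented with human TDP1, 400 cells/well, exposed to compounds plus 20 nM camptothecin for at least 48 h at 37 C; viability read as ATP content by CellTiter-Glo luminescence.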
IL1B secr inh: inhibitors of inflammasome signaling (IL-1 beta secretion); activity change, % at 57.5 µM; AID 743279; hit rate 4.7% among 360,000; THP-1 LPS/ATP IL-1B secretion, AlphaLISA, 16 h; stronger effect = lower value; in the data active = activity change below about -50%; inconclusive = mostly about -30% to -49%
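THP-1 cells pretreated 1 hr with compounds (up to 57.5 uM final), then stimulated with LPS (250 ng/mL final) plus ATP (1.25 mM final); secreted IL-1B measured by AlphaLISA after 16 hr, decreased signal indicating inhibition.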
DT40 TDP1 no CPT: qHTS for Inhibitors of human tyrosyl-DNA phosphodiesterase 1 (TDP1): qHTS in cells in absence of CPT | hit rate 15% among 420,000 | Potency, µM (titrated, usually from 46.2 µM), for the others: top-dose activity change, negative = growth inhibition, most hits filed as inhibitors | DT40 Tdp1-/- hTDP1 cells, no CPT, ATP luminescence, 48 h; also: potency is read from the fitted curve at half-maximal effect; nearly all actives have a fitted effect of over 55% in size
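Chicken DT40 Tdp1-/- cells stably complemented with human TDP1 were seeded at 400 cells/well with DMSO in place of 20 nM camptothecin. After compound pinning, cells grew at least 48 hr at 37 °C; viability read by CellTiter-Glo luminescence.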
HT1080-NT tox: kills 2HG-producing HT-1080-NT fibrosarcoma cells; hit rate 1.6% among 360,000; HT-1080-NT fibrosarcoma viability, CellTiter-Glo ATP luminescence, 48 h; Potency, µM (top dose mostly 46.1 µM), for inactives: at the highest dose activity, negative = less viability, usual class: cytotoxic;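 also: NT is the 2HG producing partner of a matched IDH1 knockdown line; potency is read from the fitted curve at half-maximal effect; 0% = DMSO-treated cells and -100% = media-only wells without cells; nearly all actives have a fitted effect of over 55% in size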
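HT-1080-NT fibrosarcoma cells (2HG-overproducing), 750 cells/well in RPMI with 5% FBS, dosed after 2 h and incubated 48 h at 37C. CellTiter-Glo luminescence normalized to DMSO and no-cell wells; concentration-response curves fitted and classed.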
HT1080 IDH1KD tx: kills HT-1080 cells with IDH1 knockdown. HT-1080 IDH1 knockdown viability, ATP luminescence, 48 h. hit rate 2% among 360,000. Potency, µM (titrated, usually from 46.1 µM), for the others: at the top dose activity, negative = toxicity, hits mostly cytotoxic. AID 686971;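 also: potency is read from the fitted curve at half-maximal effect; 0% = DMSO wells and -100% = cell-free medium wells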
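CellTiter-Glo luminescence after 48 h compound exposure at 37 degrees C of IDH1-knockdown HT-1080 cells in 5% FBS RPMI. %Activity scaled between DMSO wells and cell-free media wells, with curves fitted and assigned curve classes.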
Starred values were filed as active, the others as inactive; ? = inconclusive; / = not tested or not shown; [ ] = dose if it differs, or a comment. A selection: hits, their analogues and other compounds. The true share with any hit is near 19%. Unless noted, calls follow the shape of the dose curve; as a rule, active = well fitted curve in the direction sought with a large enough effect; inconclusive = small, poorly fitted or top-dose-only effect, or another doubt; inactive = no such curve, though single readings can be large; an effect the other way counts as inactive or inconclusive. Unless noted, % is scaled to controls: 0 for no effect and ±100 for the full control effect.

SMILES	DT40 TDP1 CPT	IL1B secr inh	DT40 TDP1 no CPT	HT1080-NT tox	HT1080 IDH1KD tx
CCOc1ccc(NC(C(=O)Nc2cccc(C(C)=O)c2)c2ccccc2)cc1 (centres undefined)	15µM*	0	15µM*	-3%	1%
COc1ccc(NS(=O)(=O)c2ccc(N3CCOCC3)c(NC(=O)c3cccc(F)c3)c2)cc1	9.2µM*	-29	8.2µM*	-5%	?
CCCNC(=O)N1CCN(S(C)(=O)=O)CC1	11%	5	-2%	8%	?
N#C/C(=C\c1c(Cl)cccc1Cl)c1nn(-c2ccccc2)c(-n2cccc2)c1C#N	26µM*	-29	21µM*	?	-5%
COCCN(C(=O)COC(=O)CSc1ccccc1)c1c(N)n(Cc2ccccc2)c(=O)[nH]c1=O	?	7	-7%	-2%	5%
S=c1[nH]nc(-c2ccco2)n1C1CCCCC1	-1%	17	-13%	10%	16%
CC/C(C)=N\Nc1nc(-c2cc3cc(OC)ccc3oc2=O)cs1	?	-6	18µM*	?	15µM*
Cn1c(-c2cccc([N+](=O)[O-])c2)[n+](C)c2ccccc21	7.3µM*	54	3.3µM*	-1%	-25%
CN(C)c1ccc(/C=C/c2ccccn2)cc1	1.4µM*	/	4.5µM*	/	/
CCOC1=C2[C@H](c3ccccc3)N(S(=O)(=O)c3ccccc3)C[C@H]2n2c(=O)n(-c3ccccc3)c(=O)n2C1	-29%	-7	-23%	15%	19%
CCN(CC)S(=O)(=O)c1cccc(-c2nnc(-c3ccc(C)cc3)o2)c1	?	-6	-21%	-3%	0%
Cc1ccc(-c2nnc(Oc3ccc(NC(=O)c4ccccc4)cc3)c3ccccc23)cc1	?	-11	?	15%	3%
O=C(O)c1ccc(N=Cc2c(O)ccc3oc4c(c23)CCCC4)cc1	16µM*	70	?	0%	-9%
NNC(=O)CNC(c1ccccc1)c1cc(Br)ccc1NC(=O)CCN1CCOCC1 (centres undefined)	23µM*	-1	13µM*	-14%	-12%
Clc1ccc(OCc2nnc3n2CCCCC3)c(Cl)c1	-20%	-9	-26%	-1%	-4%
COc1ccc(CNC(=O)CSc2nnc3c(n2)[nH]c2ccc(C)cc23)cc1	2%	31	6%	1%	3%
CC1CN(S(=O)(=O)c2cccc(-c3csc(-c4ccccc4)n3)c2)CC(C)O1 (centres undefined)	?	-6	26µM*	1%	-10%
Cc1cc(S(=O)(=O)Nc2ccc3cn[nH]c3c2)c(C)cc1Cl	-30%	16	4.6µM*	-13%	?
COc1cc2c(cc1OC)C(=O)CC(C)S2 (centres undefined)	-7%	-23	-27%	0%	-3%
O=C1c2ccccc2C(O)(c2ccccc2)N1C1CC1 (centres undefined)	-9%	9	3%	13%	16%
O=S(=O)(/C=C/c1ccccc1)N1CCN(c2nc(-c3ccccc3)nc3ccccc23)CC1	-6%	-2	?	-14%	0%
COc1ccc(CNC(=O)c2ccc(N(C)S(=O)(=O)c3ccc(C)cc3)cc2)cc1	?	-1	?	-10%	-18%
COc1ccc2oc(=O)c(-c3nc4ccc(C)cc4[nH]3)cc2c1	1µM*	/	1.5µM*	/	/
CCCS(=O)(=O)c1c(S(=O)(=O)CCC)c2c3ccccc3ccn2c1C(=O)OC	?	?	26µM*	-4%	-6%
O=C(O)C1CCC(N2C(=O)C3C4CCC(C4)C3C2=O)CC1 (centres undefined)	-6%	0	24%	25%	6%
CC(=O)c1cccc(S(=O)(=O)N2CCCC(c3nc(-c4ccc(C)o4)no3)C2)c1 (centres undefined)	18µM*	-12	?	3%	8%
COc1ccc(N2CCN(C(=O)c3ccc(Br)cc3)CC2)c([N+](=O)[O-])c1	?	-18	18µM*	15%	10%
O=C(COc1ccccc1F)Nc1ccc(Cl)c(-c2nc3ccccc3[nH]2)c1	?	/	13µM*	/	/
